Test results: publication PMC4336329 (PLoS ONE, 2015)
About 14,000 (4.5%) of roughly 310,000 compounds showed an effect of 50% or more. Effects have a minus sign here. Many of the other results were omitted from the sample, so strong results are more common in it than they were.

Target: human ether-à-go-go-related gene (hERG) potassium channel (human, UniProt Q12809)
Test: primary screen, population patch clamp on CHO cells stably expressing hERG; higher = less effect of the substance
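Note: peak tail current of the secondary pulse compared with the same well before compound.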

Sequence of human ether-à-go-go-related gene (hERG) potassium channel (Q12809 whole entry, looked up): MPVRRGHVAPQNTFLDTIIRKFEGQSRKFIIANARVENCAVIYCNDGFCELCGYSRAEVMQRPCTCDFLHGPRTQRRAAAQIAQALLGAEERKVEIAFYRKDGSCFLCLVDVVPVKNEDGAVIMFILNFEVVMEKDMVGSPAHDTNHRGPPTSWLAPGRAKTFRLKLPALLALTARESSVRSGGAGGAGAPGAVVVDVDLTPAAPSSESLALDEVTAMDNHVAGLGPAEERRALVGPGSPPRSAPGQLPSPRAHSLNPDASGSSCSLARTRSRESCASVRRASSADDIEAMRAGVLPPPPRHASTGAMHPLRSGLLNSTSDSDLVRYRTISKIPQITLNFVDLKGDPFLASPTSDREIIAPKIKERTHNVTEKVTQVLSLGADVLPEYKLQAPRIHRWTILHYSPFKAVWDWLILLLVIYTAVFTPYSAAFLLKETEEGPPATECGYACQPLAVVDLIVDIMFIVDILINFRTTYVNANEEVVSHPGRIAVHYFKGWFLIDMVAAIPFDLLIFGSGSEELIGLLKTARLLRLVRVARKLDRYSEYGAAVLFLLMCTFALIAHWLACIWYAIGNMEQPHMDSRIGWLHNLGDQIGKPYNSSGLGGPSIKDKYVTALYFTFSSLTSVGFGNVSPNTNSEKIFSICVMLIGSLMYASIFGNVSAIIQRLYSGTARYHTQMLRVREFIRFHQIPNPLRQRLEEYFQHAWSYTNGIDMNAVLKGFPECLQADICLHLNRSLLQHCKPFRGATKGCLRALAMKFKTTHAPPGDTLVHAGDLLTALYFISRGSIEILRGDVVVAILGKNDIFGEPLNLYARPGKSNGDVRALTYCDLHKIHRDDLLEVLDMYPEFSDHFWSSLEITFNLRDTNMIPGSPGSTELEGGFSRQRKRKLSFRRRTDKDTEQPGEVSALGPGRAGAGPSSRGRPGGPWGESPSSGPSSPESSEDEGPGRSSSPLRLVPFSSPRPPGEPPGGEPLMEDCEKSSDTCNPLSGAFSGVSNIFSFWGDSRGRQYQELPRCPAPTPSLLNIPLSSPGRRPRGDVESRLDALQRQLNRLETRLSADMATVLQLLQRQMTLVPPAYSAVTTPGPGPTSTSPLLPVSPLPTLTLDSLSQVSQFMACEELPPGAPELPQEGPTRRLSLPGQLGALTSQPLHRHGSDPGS

| Compound | hERG current change (%, negative = inhibition) at 10uM [%] |
| --- | --- |
| CCOc1cc(S(=O)(=O)N(CC)CC)ccc1Br | -11.8 |
| CCNS(=O)(=O)c1ccc2nc(NC(=O)c3cccnc3)sc2c1 | -1.78 |
| NC(=O)COC(=O)c1ccccc1OCc1ccccc1 | 18.3 |
| CN(Cc1ccc(C(F)(F)F)cc1)C(=O)C1CCC(=O)N(C2CC2)C1 (stereo not shown) | -51.7 |
| CCN(c1ccccc1)P(=O)(Nc1ccccc1)Nc1ccccc1 | 0.944 |
| Cc1cccc(N2CCN(C(=O)CCN3C(=O)C4C5C=CC(C5)C4C3=O)CC2C)c1 (stereo not shown) | -18.2 |
| CC(=NCCc1c[nH]c2ccccc12)c1c(O)n(Cc2ccccc2)c(=O)[nH]c1=O | 0.859 |
| COc1ccc(C(CNC(=O)c2cc3ccccc3o2)N2CCCCC2)cc1 (stereo not shown) | -51.6 |
| N#Cc1cc([N+](=O)[O-])ccc1N1CCN(c2ccccc2O)CC1 | -35 |
| COc1ccc(OC)c(C(=O)c2coc3ccc(O)c(CN4CCOCC4)c23)c1 | -39.7 |
| CCOC(=O)N1CCN(C(=O)/C(=C/c2cccc3ccccc23)NC(=O)c2ccc(OC)c(OC)c2)CC1 | -3.14 |
| CC(CCc1ccccc1)NC(=O)COC(=O)CC1CC2CCC1C2 (stereo not shown) | -6.07 |
| Cc1ccc(C)c(N2CCN(C(=O)c3ccc(CS(=O)Cc4ccc(Cl)cc4)o3)CC2)c1 (stereo not shown) | -26.9 |
| Cn1cccc1Cc1nnc(SCC(=O)Nc2nccs2)n1CCc1ccccc1 | -9.58 |
| CCC(O)(CC)C(=O)NN(C(=O)CCl)c1ccccc1 | 8.94 |
| CCN(CC)c1ccc(C=C2C(=O)OC3(CCCCC3)OC2=O)cc1 | 7.76 |
| CC(=O)c1c(C)[nH]c(C(=O)OCn2nnc3ccccc3c2=O)c1C | 9.87 |
| COc1ccc(-n2cc(CNCCCN3CCCC3=O)c(-c3ccccc3Cl)n2)cc1 | -60.9 |
| Cc1cc(=O)[nH]c(SCCCOc2ccccc2Cl)n1 | 3.82 |
| O=C(Nc1ccnn1C1CCN(C/C=C/c2ccc(F)cc2)CC1)C1CCCC1 | -76.2 |
| COc1cccc(NC(=O)c2sc3ncn(CC(=O)N4CCN(c5ccccn5)CC4)c(=O)c3c2C)c1 | -0.877 |
| CCOCCOc1nc2c(c(=O)n(C)c(=O)n2C)n1CCc1ccccc1 | 0.435 |
